Only a selection was taken, and hits are over-represented in it overall.
Cycloheximide cs: counter-screen hit for Shiga toxin inhibitors, cycloheximide; max response, %; 300,000 compounds, 12% hits; cell reporter, cycloheximide protein synthesis inhibition counterscreen; in the data active means max response mostly above about 13%, no sharp cut-off; inactive means mostly below about 14%; further: read at 38.3 µM for the half of the compounds with a filed dose
Tb PYK inh: T. brucei pyruvate kinase inhibition | TbPYK enzyme, Kinase-Glo Plus ATP luminescence, 45 min | Potency, µM (titrated, usually from 76.8 µM), actives largely listed as inhibitors | 410,000 compounds, 0.12% hits | AID 624173; further: nearly all actives have a fitted effect of over 50% in size
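In this concentration-response screen, enzyme-free wells defined baseline while DMSO plates tracked drift. Each reaction combined TbPYK, substrate, compound and 130 uM ADP for 45 min at room temperature. Kinase-Glo Plus luminescence gave the signal.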
LmPK inh: LmPK (Leishmania mexicana) enzyme inhibition | purified LmPK, Kinase-Glo ATP luminescence, 1 h | Potency, µM (doses to about 57.5 µM), usual class: inhibitors | 290,000 compounds, 0.37% hits
Target sequence (Q27686 whole entry, looked up): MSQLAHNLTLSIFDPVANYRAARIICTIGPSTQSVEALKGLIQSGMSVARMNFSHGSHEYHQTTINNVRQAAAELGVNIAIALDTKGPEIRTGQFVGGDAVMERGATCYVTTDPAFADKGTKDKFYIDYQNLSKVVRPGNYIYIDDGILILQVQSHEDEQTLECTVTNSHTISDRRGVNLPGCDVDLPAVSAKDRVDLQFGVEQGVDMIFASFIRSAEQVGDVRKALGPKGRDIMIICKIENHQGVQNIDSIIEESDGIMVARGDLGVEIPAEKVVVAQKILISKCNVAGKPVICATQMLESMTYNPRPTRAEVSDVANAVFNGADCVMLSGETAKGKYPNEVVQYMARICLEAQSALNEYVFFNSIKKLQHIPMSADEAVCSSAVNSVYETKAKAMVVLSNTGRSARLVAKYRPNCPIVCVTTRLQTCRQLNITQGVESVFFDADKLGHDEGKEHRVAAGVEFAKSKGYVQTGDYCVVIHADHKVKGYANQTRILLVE
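Purified LmPK (0.1 nM) converted ADP (0.1 mM) to ATP with PEP (0.5 mM) in imidazole buffer pH 7.2 with KCl and MgCl2, 1 h at room temperature. ATP was read by Kinase-Glo luminescence; data normalized to uninhibited and no-enzyme controls.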
RE007 growth inh: less growth of the S. pombe RE007 Vpr strain. S. pombe RE007 Vpr strain, BacTiter-Glo ATP luminescence, 24 h. AID 651644. Potency, µM (doses to about 92.2 µM), actives largely listed as inhibitors. 360,000 compounds, 0.21% hits; active means well fitted falling curve with a large enough effect; inconclusive means small, poorly fitted or top-dose-only effect; inactive means no such curve, though single readings can be large or run the other way; further: nearly all actives have a fitted effect of over 50% in size
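Fission yeast strain RE007, carrying one chromosomally integrated HIV-1 vpr copy, was seeded at OD 0.01 in PMG+AL medium with 23 nL pinned compound. After 24 h at 30 °C and 99% humidity, viability was read by BacTiter-Glo luminescence.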
Shiga toxin inh: inhibitors of Shiga toxin in Vero cells; AID 2315; 290,000 compounds, 9.2% hits; inhibition, % at 38.7 µM; Vero cells, Shiga toxin protein synthesis inhibition reporter; in the data active means inhibition mostly above about 28%, no sharp cut-off; inactive means mostly below about 43%
Giardia FBPA inh-1: Giardia lamblia aldolase inhibition. purified Giardia FBPA. A8B2U2. AID 2451. Potency, µM (highest dose often 59.6 µM), hits mostly inhibitors. 290,000 compounds, 0.71% hits; further: nearly all actives have a fitted effect of over 55% in size
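40 nM FBPA preincubated 10 min at RT with compound (up to 57.5 uM final), then substrate plus GAPDH/TPI/NAD/arsenate coupling and diaphorase/resazurin added. Fluorescence read after 20 min at RT, 525/598 nm.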
Giardia growth: inhibitors of Giardia lamblia growth. Potency, µM (titrated, usually from 57.5 µM), actives largely listed as inhibitors. 1,500 compounds, 5% hits. AID 2785. Giardia lamblia trophozoite growth inhibition. shares compounds with Giardia FBPA inh-1;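 further: trophozoites exposed to compound for 48 h at 37 °C; nearly all actives have a fitted effect of over 70% in size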
Mammal cell tox: mammalian cytotoxicity of Giardia aldolase inhibitor hits | shares compounds with Giardia FBPA inh-1 | mammalian cell viability counter-screen, qHTS | Potency, µM (series often up to 57.5 µM), usual class: inhibitors | 1,500 compounds, 4% hits | AID 2786;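 further: Chinese hamster ovary cells used as mammalian cytotoxicity surrogate; viability measured as cellular ATP by luminescence; compound exposure lasted 48 h before reading; nearly all actives have a fitted effect of over 60% in size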
Giardia FBPA inh-2: confirmation of Giardia fructose-bisphosphate aldolase inhibitors; shares compounds with Giardia FBPA inh-1; purified Giardia aldolase enzyme activity, qHTS; Potency, µM (titrated, usually from 57.5 µM), most hits filed as inhibitors; 1,500 compounds, 5% hits; further: nearly all actives have a fitted effect of over 45% in size
Rabbit aldolase: rabbit FBP aldolase inhibition by Giardia aldolase hits; Rabbit muscle FBPA enzyme inhibition, selectivity counter-screen; Potency, µM (titrated, usually from 57.5 µM), actives largely listed as inhibitors; shares compounds with Giardia FBPA inh-1; 1,500 compounds, 4% hits; further: nearly all actives have a fitted effect of over 60% in size
GAPDH counter: counter-screen for Giardia aldolase inhibitors: GAPDH coupling enzyme; Potency, µM (doses to about 57.5 µM), actives largely listed as inhibitors; 1,500 compounds, 6% hits; GAPDH coupling enzyme counterscreen, biochemical, qHTS; shares compounds with Giardia FBPA inh-1; further: nearly all actives have a fitted effect of over 55% in size
Of the large screens only hits and unclear results are named; the others gave an inactive call (follow-up assays come after a bar, where shown); [ ] = remark or other dose. Unless noted, the call rests on the fitted dose curve; in most records, active means well fitted curve in the direction sought with a large enough effect; inconclusive means small, poorly fitted or top-dose-only effect, or another doubt; inactive means no such curve, though single readings can be large; an effect the other way counts as inactive or inconclusive.

CC(SC1=NCCN1S(=O)(=O)c1ccccc1)c1ccccc1 (stereo unspecified)	none (no result: Giardia FBPA inh-1)
CCCn1nnc(NC(=S)NC(=O)c2cccs2)n1	LmPK inh inconclusive, Giardia FBPA inh-1 5µM | Giardia growth inconclusive | Mammal cell tox inactive | Giardia FBPA inh-2 inactive | Rabbit aldolase inactive | GAPDH counter inactive
CCc1ccc(-n2c(=O)c3ccc(C(=O)NCCc4ccccc4)cc3n(Cc3ccccc3C#N)c2=O)cc1	none (no result: Cycloheximide cs, LmPK inh, RE007 growth inh, Shiga toxin inh, Giardia FBPA inh-1)
COc1ccc(-c2n[nH]c(=S)n2N)c(OC)c1	Giardia FBPA inh-1 10µM | Giardia growth inactive | Mammal cell tox inactive | Giardia FBPA inh-2 inactive | Rabbit aldolase inactive | GAPDH counter inactive
CN1C(=O)C2(SCC(=O)N2c2ccc(F)cc2)c2ccccc21 (stereo unspecified)	none (no result: Cycloheximide cs, LmPK inh, RE007 growth inh, Shiga toxin inh, Giardia FBPA inh-1)
N#C/C(=C/c1ccc(Cl)cc1)c1nc(-c2ccc(Br)cc2)cs1	none (no result: Cycloheximide cs, LmPK inh, RE007 growth inh, Shiga toxin inh, Giardia FBPA inh-1)
C[C@H](NC(=O)c1ccccc1)C(=O)Nc1nc(-c2ccccn2)cs1	Giardia FBPA inh-1 5.61µM | Giardia growth inconclusive | Mammal cell tox inactive | Giardia FBPA inh-2 inactive | Rabbit aldolase inactive | GAPDH counter inactive
C1CCCCCC(=NNc2nn[nH]n2)CCCCC1	Giardia FBPA inh-1 15.8µM | Giardia growth inactive | Mammal cell tox inactive | Giardia FBPA inh-2 inactive | Rabbit aldolase inactive | GAPDH counter inactive
Cc1nn(C(C)(C)C)c(OC(=O)c2c(F)cccc2F)c1Sc1ccccc1	none (no result: Cycloheximide cs, LmPK inh, RE007 growth inh, Shiga toxin inh, Giardia FBPA inh-1)
Nn1cnnc1N/N=C/c1ccc(F)cc1	Giardia FBPA inh-1 20µM | Giardia growth inactive | Mammal cell tox inactive | Giardia FBPA inh-2 inconclusive | Rabbit aldolase inactive | GAPDH counter inconclusive
CSc1ccccc1NC(=O)CN(C)Cc1cccc(Cl)c1	Giardia FBPA inh-1 22.3µM | Giardia growth inactive | Mammal cell tox inactive | Giardia FBPA inh-2 inactive | Rabbit aldolase inactive | GAPDH counter inactive
CCCN(C(=O)COC(=O)c1[nH]c(C)c(C(=O)OC)c1C)c1c(N)n(Cc2ccccc2)c(=O)[nH]c1=O	none (no result: Cycloheximide cs, LmPK inh, Shiga toxin inh, Giardia FBPA inh-1)
COc1ccc(N)cc1-n1c(C)ccc1C	Cycloheximide cs 25, Shiga toxin inh 37, Giardia FBPA inh-1 inconclusive | Giardia growth inactive | Mammal cell tox inactive | Giardia FBPA inh-2 inconclusive | Rabbit aldolase inconclusive | GAPDH counter 8.9µM
Cc1nc2c(c(C)c1CCC(=O)Nc1ccc(F)cc1)c(=O)n(C)c(=O)n2C	none (no result: Cycloheximide cs, LmPK inh, RE007 growth inh, Shiga toxin inh, Giardia FBPA inh-1)
COc1ccc(S(=O)(=O)N(CCc2ccccc2)CC(=O)Nc2cccc(OC)c2)cc1	none (no result: Cycloheximide cs, LmPK inh, RE007 growth inh, Shiga toxin inh, Giardia FBPA inh-1)
CC(=O)N(CC(O)CO)c1c(I)c(C(=O)NCCO)c(I)c(C(=O)NCC(O)CO)c1I (stereo unspecified)	none (no result: Cycloheximide cs, LmPK inh, RE007 growth inh, Shiga toxin inh, Giardia FBPA inh-1)
N#C/C(=C/c1ccco1)C(N)=S	Giardia FBPA inh-1 16µM | Giardia growth inconclusive | Mammal cell tox inactive | Giardia FBPA inh-2 inactive | Rabbit aldolase inactive | GAPDH counter inactive
CCCn1nnc(NC(=S)NC(=O)/C=C/c2ccco2)n1	Giardia FBPA inh-1 16µM | Giardia growth inactive | Mammal cell tox inactive | Giardia FBPA inh-2 inactive | Rabbit aldolase inactive | GAPDH counter inactive
COc1ccc(OC)c(CNc2nc3ccc(C)cc3n3nnnc23)c1	none (no result: Cycloheximide cs, LmPK inh, RE007 growth inh, Shiga toxin inh, Giardia FBPA inh-1)
O=C(/C=C/c1ccco1)Nc1nc(-c2ccccn2)cs1	Cycloheximide cs 49.1, Shiga toxin inh 53.5, Giardia FBPA inh-1 17.7µM | Giardia growth inconclusive | Mammal cell tox inconclusive | Giardia FBPA inh-2 inactive | Rabbit aldolase inactive | GAPDH counter inactive
COc1ccc(C(=O)OCC(=O)NC2CCCCCC2)c(OC)c1	none (no result: Cycloheximide cs, LmPK inh, Shiga toxin inh, Giardia FBPA inh-1)
CN(CC(=O)Nc1ccccc1Cl)C(=O)COC(=O)c1ccccc1[N+](=O)[O-]	none (no result: Cycloheximide cs, LmPK inh, Shiga toxin inh, Giardia FBPA inh-1)
